Screening results deposited in PubChem by several laboratories.
CYP2C19 inh: blockers of cytochrome P450 2C19 activity – biochemical, luminescence, ADME assay, primary screen. P33261. CYP2C19 Supersomes, luciferin-H EGE luminescence, 30 min. inhibition, % at 5 µM. 96,000 tested, 21% active. AID 778, 2007;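 active = CYP2C19 inhibition above a set limit at 5 µM in the primary screen, cut at about 50% in these data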
CYP2C9 inhib: blockers of cytochrome P450 2C9 activity – biochemical, luminescence, ADME assay, primary screen | CYP2C9 Supersomes, luciferin-H conversion | inhibition, % at 5 µM | 96,000 tested, 20% active;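 active = blocking of liver enzyme CYP2C9 beyond about 50% at 5 µM, limit read from the data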
Target sequence (P11712 whole entry, looked up): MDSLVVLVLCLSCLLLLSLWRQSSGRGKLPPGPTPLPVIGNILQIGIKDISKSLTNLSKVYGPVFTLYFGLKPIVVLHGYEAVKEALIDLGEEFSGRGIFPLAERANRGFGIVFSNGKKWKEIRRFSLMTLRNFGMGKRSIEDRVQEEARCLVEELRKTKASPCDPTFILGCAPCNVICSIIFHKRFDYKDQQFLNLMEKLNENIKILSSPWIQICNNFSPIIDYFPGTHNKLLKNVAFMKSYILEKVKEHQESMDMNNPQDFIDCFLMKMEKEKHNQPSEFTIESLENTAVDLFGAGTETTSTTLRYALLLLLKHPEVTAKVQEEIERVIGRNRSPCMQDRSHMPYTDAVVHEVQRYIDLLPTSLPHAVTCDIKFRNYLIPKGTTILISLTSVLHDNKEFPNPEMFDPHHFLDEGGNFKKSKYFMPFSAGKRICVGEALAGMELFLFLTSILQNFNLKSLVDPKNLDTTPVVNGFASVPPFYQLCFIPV
Measles CPE: compounds protecting cells from measles virus cytopathic effect, primary screen, measles RdRp inhibitor project, single point, MLSMR library, absorbance; Measles virus-infected cells, CPE protection; protection (pct of control), % at 4 µM; 140,000 tested, 1.5% active; AID 841, 2007; in the data active = protection mostly above about 24%, no sharp cut-off; inactive = mostly below about 26%
CYP2C9 act: human CYP2C9 activators, primary screen, biochemical, luminescence | activation factor at 5 µM | Cytochrome P450 2C9 (Homo sapiens), P11712 | recombinant CYP2C9, luciferin-H conversion; stronger effect = higher value; factor 1 = untreated enzyme, 0 = blocked | 96,000 tested, 1.4% active;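 active = activation factor of 2 or more for CYP2C9 at a 5 µM dose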
CYP2C19 activ: human CYP2C19 activators, primary screen, biochemical, luminescence; Cytochrome P450 2C19 (Homo sapiens), P33261; recombinant CYP2C19, luciferin-H EGE luminescence; stronger effect = higher value; 0 = fully inhibited enzyme, 1 = untreated enzyme; activation factor at 5 µM; 96,000 tested, under 10 active; AID 1025, 2008;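 active = activation factor of at least 2 at 5 µM in the primary screen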
Hits are given with their value; 0 = inactive; - = no result shown. This is a sample that favours compounds with a hit; in the whole collection about 22% have one here.

SMILES | CYP2C19 inh | CYP2C9 inhib | Measles CPE | CYP2C9 act | CYP2C19 activ
CCCCN(C)S(=O)(=O)c1ccc(C(=O)N=c2sc3cc(NC(C)=O)ccc3n2C)cc1 | - | - | 0 | - | -
CC1CCN(c2nc(-c3ccco3)c3c(c2C#N)CC(C)(C)OC3)CC1 | 0 | 55.8 | 0 | 0 | 0
COC(=O)CC1C(=O)NCCN1C(=S)NC(=O)C(c1ccccc1)c1ccccc1 (configuration not stated) | - | - | 0 | - | -
OC1(c2ccc(Br)cc2)CCNCC1 | 0 | 0 | 0 | 0 | 0
COc1ccccc1NS(=O)(=O)c1ccc2oc(SCc3ccc(C#N)cc3)nc2c1 | - | - | 0 | - | -
O=C(COC(=O)Cc1ccsc1)NCC12CC3CC(CC(C3)C1)C2 | 58.9 | 0 | 0 | 0 | 0
CCOC(=O)C1CCN(S(=O)(=O)c2cccc(-c3cn4cc(Cl)ccc4n3)c2)CC1 | 76 | 67 | 0 | 0 | 0
O=C(Nc1ccc(OC(F)(F)F)cc1)c1n[nH]c(Cn2cncn2)n1 | 0 | 0 | 0 | 0 | 0
CCc1nnc(NC(=O)NC(C)(C)C)s1 | 0 | 0 | 0 | 0 | 0
Cc1ccc(-c2nc(-c3cccnc3)no2)cc1 | 76 | 0 | 0 | 0 | 0
C=CCn1c(N2C(=O)CC(Cc3ccccc3)C2=O)nc2ccccc21 (configuration not stated) | 79 | 0 | 0 | 0 | 0
COc1ccc(Cn2cnc3c(NS(C)(=O)=O)c(C)c(C)cc32)cc1 | 65 | 0 | 0 | 0 | 0
CCOC(=O)n1ccc(C(=O)Nc2ccccc2F)n1 | 0 | 0 | 0 | 0 | 0
Cc1cc(S(=O)(=O)N2CC(=O)N(CCc3ccccc3)C(=O)C2)ccc1F | 0 | 0 | 0 | 0 | 0
Cc1oc(/N=C/c2ccc(Cl)cc2)c(C#N)c1C | 0 | 0 | 0 | 0 | 0
CC1(C)NC(=O)N(CCCCOc2ccc3c(c2)CCC3)C1=O | 78 | 0 | 0 | 0 | 0
O=S1(=O)C[C@H]2NC(=S)N(c3ccccc3)[C@H]2C1 | - | - | 0 | - | -
Cc1cc(OCC(=O)Nn2cnnc2)ccc1Br | 99.9 | 100.3 | 0 | 0 | 0
CCOc1ccc(C(=O)Nc2ccccc2N2CCOCC2)cc1 | 0 | 0 | 0 | 0 | 0
COc1ccc(CNC(=O)CCSc2nc(-c3ccc4c(c3)OCO4)cc(C(F)(F)F)n2)cc1 | - | - | 0 | - | -
c1ccc(C(c2nnnn2C2CCCC2)N2CCCCCC2)nc1 (configuration not stated) | 51.9 | 0 | 0 | 0 | 0
O=C(CSc1nc2ccccc2s1)Nn1cnnc1 | 76 | 96 | 0 | 0 | 0
COc1ccc(S(=O)(=O)NC(CC(=O)NCc2ccco2)C(C)C)cc1 (configuration not stated) | 61 | 0 | 0 | 0 | 0
CCOC(=O)C1C(=O)N(C(=O)c2cncc(Br)c2)CC1c1ccccc1 (configuration not stated) | 83.7 | 0 | 0 | 0 | 0
CCCCn1c(SCC(=O)c2ccc3c(c2)OCCO3)nnc1-c1ccoc1C | 96.4 | 90.1 | 0 | 0 | 0
SMILES | CYP2C19 inh | CYP2C9 inhib | Measles CPE | CYP2C9 act | CYP2C19 activ
O=C(COc1ccc2ccccc2c1)N1CCN(c2ccccc2O)CC1 | 0 | 0 | 0 | 0 | 0
Cc1ccc2c(C)c(C(=O)Nc3cccnc3)oc2c1 | 0 | 52.5 | 0 | 0 | 0
O=C(Cc1coc2ccc3ccccc3c12)N1CCc2ccccc21 | 0 | 0 | 0 | 0 | 0
CCc1nnc(NC(=O)c2ccc(S(=O)(=O)N3CCCc4ccccc43)cc2)o1 | 0 | 62 | 0 | 0 | 0
Cc1ccc(CNc2nc(-c3cccs3)nc3ccccc23)cc1 | - | - | 0 | - | -
Cc1ccc(C)c(NC(=S)NNC(=O)c2csc3c2CCC(C)C3)c1 (configuration not stated) | 86 | 53 | 0 | 0 | 0
O=c1c2cccnc2[nH]c(=S)n1Cc1ccccc1 | - | - | 0 | - | -
O=C(Nc1nccs1)C(NS(=O)(=O)c1ccc(Br)s1)c1ccccc1 (configuration not stated) | 0 | 62 | 0 | 0 | 0
COc1cc(C(N)=O)cc(Br)c1OC | 0 | 0 | 0 | 0 | 0
COCCNC(=O)c1c(N)n(CCC2=CCCCC2)c2nc3ccccc3nc12 | 91.6 | 95.6 | 0 | 0 | 0
CCN(CC)CCNc1nc2c(c(=O)n(C)c(=O)n2C)n1C/C=C(/C)Cl | 0 | 0 | 0 | 0 | 0
COc1ccc(OC)c(S(=O)(=O)Nc2ccc(CC(=O)O)cc2)c1 | 0 | 0 | 0 | 0 | 0
Cc1ccc(-c2nnn(CC(=O)N3c4ccccc4CCc4ccccc43)n2)cc1 | - | - | 0 | - | -
COC(=O)C1CCN(C(=O)COC(=O)[C@@H]2CC(O)CN2S(=O)(=O)c2ccc3c(c2)OCCO3)CC1 (some centres not stated) | - | - | 0 | - | -
Cc1c(C(=O)Nc2ccncc2)oc2ccccc12 | 97.9 | 53.0 | 0 | 0 | 0
CCOC(=O)N1CCN(S(=O)(=O)c2ccc(F)c(C(=O)Nc3cccc(Cl)c3C)c2)CC1 | - | - | 0 | - | -
N#Cc1cc2c(nc1SCC(=O)N1CCCCC1)CCCC2 | 0 | 0 | 0 | 0 | 0
COC(=O)c1cc(OC)c(OCc2cc(C(=O)OC)oc2C)c(OC)c1 | 52 | 0 | 0 | 0 | 0
Cn1c(=O)c2c(SCc3cccnc3)nc(C3CC3)nc2n(C)c1=O | 88 | 57 | 0 | 0 | 0
O=C(CCNc1cc(Cl)cc(Cl)c1)c1ccco1 | 61 | 0 | 0 | 0 | 0
Cc1ccnc(NC(=O)c2cccc(NC(=O)COc3ccccc3)c2)c1 | 0 | 0 | 0 | 0 | 0
COc1ccc(CNC(=O)CCc2nc(-c3ccccc3F)no2)c(OC)c1 | 74 | 57 | 0 | 0 | 0
COc1ccc(/C=N/NC(=O)c2nc(Cl)c(Cl)c(N)c2Cl)cc1COc1ccc(F)cc1F | 0 | 67 | 0 | 0 | 0
COC(=O)[C@@H](NC(=O)Nc1cccc(Br)c1)C(C)C | - | - | 0 | - | -
Cc1ccc(-n2c(-c3c(-c4ccccc4)noc3C)n[nH]c2=S)cc1 | 61.7 | 67.5 | 0 | 0 | 0
SMILES | CYP2C19 inh | CYP2C9 inhib | Measles CPE | CYP2C9 act | CYP2C19 activ
O=C(O)c1cc(S(=O)(=O)Nc2ccc3oc(=O)sc3c2)ccc1O | 0 | 85 | 0 | 0 | 0
O=C(Nc1cccc2nsnc12)C1CC(=O)N(c2ccccc2)C1 (configuration not stated) | 81.5 | 74.3 | 0 | 0 | 0
CCCNC(=O)c1ccccc1NS(=O)(=O)c1ccc(OC)c(OC)c1 | - | - | 0 | - | -
CS(=O)(=O)N1N=C(c2ccc(Cl)cc2)CC1c1cccs1 (configuration not stated) | 94 | 56 | 0 | 0 | 0
CC1CCCCC1N1CCN(C(=O)c2cccc(F)c2)CC1 (configuration not stated) | 0 | 0 | 0 | 0 | 0
O=C(Cn1cnc2ccccc2c1=O)Nc1ccc2c(c1)OCO2 | - | - | 0 | - | -
COc1ccc(OC)c2[nH]c(=O)c(CCNS(=O)(=O)c3ccc(Cl)cc3)cc12 | 0 | 84 | 0 | 0 | 0
O=C(Nc1ccccc1)c1ccc(S(=O)(=O)NCC2CCCO2)cc1 (configuration not stated) | 0 | 0 | 0 | 0 | 0
O=c1c2c3c(sc2ncn1Cc1ccc(F)cc1)CCC3 | 80.6 | 78.2 | 0 | 0 | 0
